Assay outcomes: PubChem, National Center for Advancing Translational Sciences (NCATS)
Only some compounds are listed: those with a hit (about 11% of all), similar ones and a draw of the others.
PNC assembly inh: perinucleolar compartment assembly inhibition; activity change (PNC), negative = inhibition, % at 10 µM; AID 2417; 140,000 tested, 3.1% active; PC3M PTB-GFP, PNC prevalence imaging, 16 h; active compounds read low;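 active = readout at or below -70, meaning at least 70% loss of cells showing the perinucleolar compartment, a nuclear body marking cancer cells; inconclusive = readout between -30 and a set limit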;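 also: plate controls were DMSO wells for no effect and camptothecin positive control wells for full effect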
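Read-out is percentage of cells bearing a perinucleolar compartment, from automated 20x imaging of fixed, Hoechst-stained PC3M PTB-GFP cells. Cells were seeded 4 h, then exposed 16 h to compound (23 nl of library stock) in duplicate plates.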
ALDH1A1 inh: blocks purified human ALDH1A1 activity | Purified ALDH1A1, NADH fluorescence, propionaldehyde substrate | 220,000 tested, 7.3% active | Potency, µM (top dose mostly 75.3 µM), for inactives: top-dose activity, negative = inhibition, actives largely listed as inhibitors | AID 1030; active = well fitted inhibition curve with a large enough effect, not every such curve was filed as active; inconclusive = small, poorly fitted or top-dose-only effect, or another doubt; inactive = no such curve, though single readings can be large or run the other way;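 also: potency is read from the fitted curve at half-maximal effect; plate controls were no enzyme wells and a reference inhibitor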
Target sequence (P00352 whole entry, looked up): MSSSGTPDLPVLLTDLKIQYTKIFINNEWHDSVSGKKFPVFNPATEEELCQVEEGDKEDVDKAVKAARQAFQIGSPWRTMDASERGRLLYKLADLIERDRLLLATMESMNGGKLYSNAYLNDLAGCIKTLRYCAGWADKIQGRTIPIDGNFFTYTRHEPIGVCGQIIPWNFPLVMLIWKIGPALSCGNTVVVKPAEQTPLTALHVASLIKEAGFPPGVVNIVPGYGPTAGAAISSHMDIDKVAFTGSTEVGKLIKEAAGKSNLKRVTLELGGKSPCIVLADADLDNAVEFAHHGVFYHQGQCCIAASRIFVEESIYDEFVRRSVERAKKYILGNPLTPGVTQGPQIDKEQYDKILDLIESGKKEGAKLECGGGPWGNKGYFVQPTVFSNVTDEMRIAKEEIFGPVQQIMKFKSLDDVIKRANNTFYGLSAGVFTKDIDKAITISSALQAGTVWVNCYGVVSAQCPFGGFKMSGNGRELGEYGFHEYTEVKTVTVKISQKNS
HPGD block: HPGD (human) dehydrogenase inhibition | purified HPGD, NADH fluorescence kinetic, PGE2 substrate | 150,000 tested, 4.3% active | Potency, µM, for inactives: top-dose activity change, negative = inhibition, usual class: inhibitors | AID 894; active = well fitted inhibition curve with a large enough effect, not every such curve was filed as active; inconclusive = small, poorly fitted or top-dose-only effect, or another doubt; inactive = no such curve, though single readings can be large or run the other way; also: potency is read from the fitted curve at half-maximal effect
Target sequence (P15428 whole entry, looked up): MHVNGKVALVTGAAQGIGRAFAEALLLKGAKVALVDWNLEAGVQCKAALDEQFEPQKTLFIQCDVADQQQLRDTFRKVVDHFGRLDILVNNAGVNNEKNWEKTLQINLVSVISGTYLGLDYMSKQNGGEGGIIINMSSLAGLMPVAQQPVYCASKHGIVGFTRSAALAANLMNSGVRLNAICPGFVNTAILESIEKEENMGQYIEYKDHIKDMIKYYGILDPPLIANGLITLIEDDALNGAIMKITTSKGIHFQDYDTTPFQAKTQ
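20 nM HPGD preincubated 15 min at room temperature with compound in 50 mM Tris-HCl pH 8, 0.01% Tween 20. Started with 1 mM NAD+ and 30 uM prostaglandin E2; NADH fluorescence (360/450 nm) read 5 times over 30-s intervals, last minus first.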
IMPase Li inh: IMPase inhibition in cells with lithium potentiation. Potency, µM (titrated, usually from 59.4 µM), inactives show top-dose activity, negative = IMPase inhibition, most hits filed as inhibitors. 210,000 tested, 0.35% active. CHO-M1 cells, IP1 TR-FRET (IP-One), carbachol + lithium;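 also: IP1 builds up when IMPase is blocked and the TR-FRET signal falls; potency is read from the fitted curve at half-maximal effect; plate controls were basal vehicle for no effect and high inhibitor control for full effect; nearly all actives have a fitted effect of over 50% in size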
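CHO-M1, 2000 cells/well, 16–30 h culture; cpd + low Li+, 30 min 37C; lysis with d2-IP1/Eu-anti-IP1 Ab, 10 min RT; TR-FRET 665/620 ratio and 620 channel; AC50 via Hill.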
IMPase inh: membrane-permeable compound that blocks inositol monophosphatase. P97697. AID 901. 120,000 tested, under 10 active. CHO-M1 cells, IP1 accumulation, HTRF TR-FRET ratio. inhibition (IP1 accumulation), % at 46.1 µM; active = well fitted curve in the direction sought with a large enough effect in the signal ratio, not every such curve was filed as active; inconclusive = small, poorly fitted or top-dose-only effect, or a change in a side signal; inactive = no such curve, though single readings can be large or run the other way; the % refers to the signal ratio;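 also: cells stimulated with carbachol in lithium chloride buffer; plate controls were DMSO basal wells for no effect and reference inhibitor wells for full effect; higher means more IMPase inhibition seen as more IP1 and lower FRET ratio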
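In this qHTS, compounds (final up to 46 uM) act on CHO-M1 cells that are then activated through the M1 receptor with carbachol, in pH 7.4 buffer containing 50 mM LiCl, for 30 min. IP1 accumulation is quantified by the IP-One immunoassay.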
ALOX12 inhib: inhibitors of human 12-lipoxygenase (ALOX12) | purified 12-hLO, xylenol orange hydroperoxide absorbance | Potency, µM (highest dose often 57.1 µM), for the others: top-dose activity change, negative = inhibition, most hits filed as inhibitors | 150,000 tested, 0.12% active; also: potency is read from the fitted curve at half-maximal effect; nearly all actives have a fitted effect of over 55% in size
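Lipoxygenase turnover measured by absorbance at 573 and 405 nm after Fe-XO development. Human 12hLO 150 nM, arachidonate 40 uM, pH 7.0 Hepes buffer with detergent; 15 min compound preincubation, 30 min reaction.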
* hit, by the source's call; ? = inconclusive; · = not tested or not shown; [ ] = remark or other dose. Unless noted, calls follow the shape of the dose curve; as a rule, active = well fitted curve in the direction sought with a large enough effect; inconclusive = small, poorly fitted or top-dose-only effect, or another doubt; inactive = no such curve, though single readings can be large; an effect the other way counts as inactive or inconclusive. Unless noted, % is scaled to controls: 0 for no effect and ±100 for the full control effect.

SMILES	PNC assembly inh	ALDH1A1 inh	HPGD block	IMPase Li inh	IMPase inh	ALOX12 inhib
Cc1ccc(Nc2cc(C)c(C#N)c3nc4ccccc4n23)cc1Cl	·	·	·	·	9	·
COc1ccc(C(=O)C(CCC(CNC(C)(C)C)C(=O)c2ccc(OC)cc2)CNC(C)(C)C)cc1 (stereo not drawn)	-4	8.9µM*	-4%	6%	·	-1%
Cc1cc(NC(=O)c2c(Cl)cnn2C)no1	?	4%	-10%	12%[38.3 µM]	-6	-5%
COc1ccc(C(=O)N2CCC(C(=O)O)CC2)cc1	39	-6%	-3%	5%[38.3 µM]	7	6%
O=C(O)c1ccccc1C(=O)NCc1ccc(F)cc1	0	10%	-8%	1%[38.3 µM]	-4	-6%
O=C(NCCCN1CCCC1=O)c1ccccc1NS(=O)(=O)c1ccc(Br)cc1	5	?	?	1%[38.3 µM]	6	-3%
COCCn1c(SCC(=O)N2CCc3ccccc3C2)nc2cc(Cl)ccc2c1=O	14	?	-13%	13%	·	-1%
CC(=O)c1cccc(NC(=O)Nc2ccc(C(=O)N3CCOCC3)cc2)c1	-2	?	13µM*	-4%	-1	-3%
COc1ccc(C(=O)Nc2ccc(S(=O)(=O)Nc3cc(C)nc(C)n3)cc2)cc1OC	·	10µM*	·	9%	·	·
CN1CCN(C(=O)c2ccc(COc3ccc(Cl)cc3Cl)cc2)CC1	?	12%	2.8µM*	11%[38.3 µM]	7	2%
CCCN(CCC)C(=O)C1CC(=O)OC12CCCCC2 (stereo not drawn)	·	-2%	·	4%	·	·
CCOc1cccc(C(=O)Nc2cc(-c3nn4c(C)nnc4s3)ccc2C)c1	-15	14%	-9%	6%	9	1%
CC(NC(=O)c1sc2cc([N+](=O)[O-])ccc2c1Cl)C(C)(C)C (stereo not drawn)	0	0.56µM*	·	·	4	-3%
COc1ccc(-c2csc(Nc3ccc(C)cn3)n2)cc1	·	24µM*	·	-1%	·	·
O=C(NC1CC1)c1sc2cc([N+](=O)[O-])ccc2c1Cl	-24	7%	25µM*	1%	·	-3%
CC(=O)Nc1ccc(C(C#N)c2ccccc2)cc1 (stereo not drawn)	·	14µM*	·	11%	·	·
CCC/C=C(\CCC)C(NC(=O)c1ccccc1)c1ccccc1 (stereo not drawn)	·	?	-11%	11%	·	-2%
Cc1cc(C)nc(NS(=O)(=O)c2ccc(NC(=O)c3ccc4c(c3)OCCO4)cc2)n1	·	25µM*	·	12%	·	·
Cc1cc(NS(=O)(=O)c2ccc(NC(=O)c3ccc(Br)o3)cc2)nc(C)n1	·	?	·	-4%	·	·
CCOC(=O)c1cnc2c(C(F)(F)F)cccc2c1Nc1cccc(C(=O)OC)c1	·	·	·	·	1	·
CN1CCN(CCCC(=O)c2ccc(C3CCCC3)cc2)CC1	-3	?	-7%	11%	·	-2%
Cn1c(SCC(=O)NC2CCCCC2)nnc1-c1cc2cc(Cl)ccc2o1	8	16%	?	?	1	0%
COc1ccc(/C=C/C(=O)Nc2cc(S(=O)(=O)N3CCOCC3)ccc2N2CCCC2)cc1OC	·	-1%	·	11%	·	·
CCCCC(=O)Nc1ccc(NC(=S)NC(=O)CC)cc1OC	?	?	?	-4%	·	1%
O=C(O)C1CCN(C(=O)Cc2ccccc2)CC1	·	0%	·	-3%	·	·
SMILES	PNC assembly inh	ALDH1A1 inh	HPGD block	IMPase Li inh	IMPase inh	ALOX12 inhib
O=C(CSc1ccc(Cl)cc1)NC1CCCC1	19	-4%	10µM*	1%[38.3 µM]	5	-7%
Cc1cccc(N(CC(=O)Nc2cccc(Cl)c2C)S(C)(=O)=O)c1C	·	·	·	·	0	·
COc1ccc(N=C2SC(CC(=O)Nc3ccc(F)cc3)C(=O)N2Cc2ccco2)cc1 (stereo not drawn)	-6	3.5µM*	-13%	8%	·	-2%
Cc1cc(Nc2ccccc2)n(-c2cccc(Cl)c2)n1	-96*	?	28µM*	46%[38.3 µM]	8	-4%
CCOc1cc(/C=N/N2C(=O)NC3(CCCCC3)C2=O)cc(Br)c1O	·	15µM*	·	7%	·	·
CCOc1ccccc1CNC(=O)C1CCN(C(=O)c2sccc2-n2cccc2)CC1	-1	0.63µM*	-12%	-22%[38.3 µM]	11	6%
Cc1cc(C)n(-c2nnc(NCc3ccc(Cl)cc3)nn2)n1	·	2%	·	-1%	·	·
Cc1ccccc1NC(=O)/C(C#N)=C\c1ccsc1	48	-3%	-4%	5%	·	-1%
CCOC(=O)c1cc(C)sc1NC(=S)Nc1ccccc1	14	?	-12%	25%[38.3 µM]	3	?
Nc1ncnc2c1nc(Sc1ccc(Cl)cc1)n2[C@H]1O[C@@H]2COP(=O)(O)O[C@H]2[C@@H]1O	·	7%	-4%	-9%	·	·
Cc1cc(C)c2nc(SCC(=O)NNC(=O)c3ccco3)c(C)cc2c1	·	?	·	-4%	·	·
CCCNC(=O)c1cc2nc(-c3ccc(Br)cc3)cc(C(F)(F)F)n2n1	·	·	·	·	6	·
CCN(CC)S(=O)(=O)c1ccc(N2CCOCC2)c(NC(=O)c2cc(=O)[nH]c3ccccc23)c1	·	14µM*	·	2%	·	·
CN(C(=S)Nc1cccnc1)c1ccc(O)cc1	30	14µM*	-8%	9%	·	1%
S=C(NNc1ccnc2cc(Cl)ccc12)Nc1ccccc1Cl	16	?	25µM*	19%	·	-16%
CC1Cc2ccccc2N1C(=O)CSc1nnnn1-c1ccc2c(c1)OCCO2 (stereo not drawn)	-26	?	-12%	-6%[38.3 µM]	3	-5%
O=C(c1cc(-c2ccco2)on1)N1CCCc2ccccc21	?	8.9µM*	-22%	-6%[38.3 µM]	6	-12%
Cc1ccc(-c2nsc(SCC(=O)NCc3ccc4c(c3)OCO4)n2)cc1	?	11%	-8%	3%	4	0%
COc1cc2nc(CN(C)CC(=O)Nc3ccc(N4CCOCC4)cc3)[nH]c(=O)c2cc1OC	-24	28µM*	?	-2%[38.3 µM]	17	-9%
CCC(C)/C(C)=N/NC(=O)c1ccc(CSc2nc3ccccc3s2)cc1 (stereo not drawn)	3	20µM*	20µM*	0%	·	-1%
CCOC(=S)N/C(=N\S(=O)(=O)c1ccccc1)c1ccccc1	-100*	11µM*	?	-5%	13	-4%
COc1cccc(OC)c1C(=O)NNC(=O)c1cccc(COc2ccc3c(c2)CCC3)c1	23	20µM*	-6%	-4%[38.3 µM]	-4	-13%
NC[C@@H]1O[C@H](O[C@@H]2[C@H](O[C@@H]3O[C@H](CO)[C@@H](O)[C@@H]3O)[C@@H](O)[C@@H](N)C[C@H]2N)[C@@H](N)[C@H](O)[C@@H]1O	·	-2%[20.9 µM]	-7%	-2%	3[20.6 µM]	-2%[25.6 µM]
COc1ccc(OC)c(NC(=O)CSc2ncccc2C(=O)O)c1	?	?	13µM*	7%[38.3 µM]	0	-1%
CC(O)CNC(=O)C1CCN(Cc2ccc(OCc3ccccc3)cc2)CC1 (stereo not drawn)	-26	20µM*	-4%	6%[38.3 µM]	6	-6%
C=CCSc1nnc2c(n1)[nH]c1c(C)cccc12	31	?	16µM*	1%[38.3 µM]	9	4%
CCOCc1nnc(NC(=O)c2cc(C(=O)OC)cc([N+](=O)[O-])c2)s1	·	-12%	·	-12%	·	·
